High-throughput results as filed in PubChem.
The list is not random: actives were taken first. Their share in the collection is about 1.8%.
Gli-Sufu block – Gli-Sufu pathway antagonists, primary screen, luciferase luminescence, Sufu-KO-LIGHT cells, uHTS | Sufu-KO-LIGHT fibroblasts, Gli luciferase reporter luminescence | inhibition, % at 5 µM | hit rate 0.74% among 340,000 | AID 588413, 2011;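 active = inhibition above about 55%, limit read from the data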;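 note: 0% = DMSO-treated cells and 100% = wells with medium but no cells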
697 NFkB inh – inhibitors of PMA/ionomycin-induced NF-kB reporter, 697 cells, primary screen, B-cell NF-kB inhibitor project, cell-based, luminescence, uHTS; 697 B-cell NF-kB luciferase reporter, 16 h; inhibition, % at 4 µM; hit rate 0.33% among 330,000; in the data active = inhibition above about 35%
Jurkat NFkB inh – inhibitors of induced NF-kB luciferase reporter, primary screen, TCR NF-kB activation inhibitor project, cell-based, luminescence, uHTS; hit rate 0.53% among 330,000; Jurkat, PMA/ionomycin-induced NF-kB luciferase reporter; AID 435003, 2010; inhibition, % at 4 µM; in the data active = inhibition above about 50%
Beta apoptosis – inhibitors of cytokine-induced beta cell apoptosis, primary screen, luminescence | INS-1E cytokine-induced death, ATP luminescence, 48 h; percent of positive-control rescue, neutral wells zero | protection from apoptosis, % (test concentration not listed) | hit rate 0.8% among 300,000 | AID 435005, 2010;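 active = Every replicate reaches about 75%, or at least half do and their mean reaches it too, limit read from the data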;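 note: 0% = cytokine-treated negative control wells and 100% = positive control rescue; higher means more ATP so stronger rescue from cytokine killing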
Jurkat NFkB conf – PMA/ionomycin-induced NF-kB reporter inhibitors, Jurkat retest, confirmation, T-cell NF-kB inhibitor project, cell-based, luminescence, single concentration; Jurkat NF-kB luciferase, 16 h; hit rate 27% among 2,700; inhibition, % at 4 µM; shares compounds with Jurkat NFkB inh; AID 435020, 2010;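 active = inhibition reaching about 45% at 4 µM in either replicate, limit read from the data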;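 note: plate controls were PMA/ionomycin stimulated DMSO wells for no effect and unstimulated DMSO wells for full effect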
Numbers without * were called inactive; nt = no result given; ! = not confirmed by another sample.

SMILES	Gli-Sufu block	697 NFkB inh	Jurkat NFkB inh	Beta apoptosis	Jurkat NFkB conf
Cn1c(=O)c2c(ncn2CC(=O)N2CCN(c3ccccc3F)CC2)n(C)c1=O	6	12	-14	-7	nt
Cc1ccc(S(=O)(=O)N2CCCCC2CCNC(=O)C(=O)NCCc2ccco2)cc1 (configuration not stated)	0	-15	60*	12	25
CCOc1ccc(C(=O)COC(=O)c2cc([N+](=O)[O-])ccc2N2CCOCC2)cc1	5	-23	53*	15	7
CC(=O)Nc1nc2cc(C(N)=O)ccc2s1	-12	18	7	-3	nt
Cc1ccc(S(=O)(=O)N2CCCCC2)cc1NC(=O)Cc1c[nH]c2ccccc12	1	-79	66*	2	21
Clc1ccc(C2=NNC(=NCc3ccc4c(c3)OCO4)SC2)cc1	20	nt	nt	-4	nt
C=CCNc1nc(-c2ccc(Cl)cc2)cs1	6	-151	-157	-7	-27
CCOC(=O)COc1cccc2c(=O)n(CC(=O)NCc3ccc(F)cc3)ccc12	49	-14	72*	4	53*
COc1ccccc1NC(=O)COC(=O)c1c[nH]c(=O)[nH]c1=O	4	4	7	6	nt
CNC(=S)NNC(=O)CNc1ccc(C)c(Cl)c1	28	-24	-6	4	nt
CCOC(=O)c1c(C)[nH]c(C(=O)OCC(=O)c2ccccc2)c1C	-132	-220	-193	3	-151
CNC[C@H](CC1CCCCC1)NC[C@H](Cc1ccccc1)NCCC12CC3CC(CC(C3)C1)C2	-11	21	91*	114*	45
Fc1ccccc1CSc1nc2ccccc2[nH]1	-72	-246	-154	3	-86
COc1ccc(-c2coc3cc4oc(=O)c5ccccc5c4cc23)cc1F	42	-60	73*	20	3
Cn1cc(C(=O)N/N=C/c2c(O)ccc3ccccc23)ccc1=O	43	14	59*	93*	76*
Cc1ccc(Cn2c(=N)n(CC(O)COc3ccccc3)c3ccccc32)cc1 (configuration not stated)	16	-40	53*	66	12
COc1ccc(C(CNC(=O)C(=O)Nc2ccc3c(c2)OCO3)N2CCN(C)CC2)cc1 (configuration not stated)	24	15	7	nt	nt
CC1(C)Cc2c(sc(NC(=O)COc3cccc4ccccc34)c2C#N)C(C)(C)N1	2	-17	87*	10	62*
COc1ccc(-c2cc3ccccc3cn2)cc1	-113	-216	-179	-16	-95
CCOC(=O)c1c(C)[nH]c(C(=O)Nc2ccc3c(c2)OCO3)c1C	nt	-154	-187	5	-94
Cc1nc(-c2ccc(NC(=O)c3ccc(Br)o3)cc2)cs1	-158	-82	-215	-6	-105
CC1CN(S(=O)(=O)c2cccc(C(=O)NCCCn3ccnc3)c2)CC(C)O1 (configuration not stated)	-6	18	11	-3	nt
O=C(Nc1ccc2c(c1)OCCO2)c1cccc(Br)c1	-78	-55	-174	4	-101
Cc1ccc(C(=O)c2cc([N+](=O)[O-])ccc2N2CCCCC2)cc1C	43	-34	63*	nt	42
COc1ccc(S(=O)(=O)NCCC(=O)OCc2cc(=O)oc3cc(C)ccc23)cc1[N+](=O)[O-]	-9	-10	6	nt	nt
SMILES	Gli-Sufu block	697 NFkB inh	Jurkat NFkB inh	Beta apoptosis	Jurkat NFkB conf
O=C(Cc1cccc(NC(=O)C2CCN(S(=O)(=O)c3cccc([N+](=O)[O-])c3)CC2)c1)Nc1cccc(C(=O)N2CCOCC2)c1	-3	nt	nt	nt	nt
Cc1ccc(/C=N/NC(=O)c2ccc3ccccc3c2)s1	-16	-40	52*	7	34
COCCn1c(SCC(=O)N2CCc3ccccc3C2)nc2cc(Cl)ccc2c1=O	14	-12	-7	-11	nt
Cc1nnsc1C(=O)NC1CCCc2c1cnn2-c1cc(F)cc(F)c1 (configuration not stated)	5	-18	9	25	nt
CCOC(=O)COc1cccc2c(=O)n(CC(=O)NCc3ccccc3)ccc12	9	-6	63*	31	50
CCC(=NCCc1c(C)[nH]c2ccc(C)cc12)C1=C(O)CC(c2ccccc2)CC1=O (configuration not stated)	46	-22	64*	15	10
O=C(CP(=O)(O)CC(=O)c1ccccc1)c1ccccc1	4	-4	-9	2	nt
CC(=O)Nc1ccc(S(=O)(=O)N(C#N)c2nc(C)cc(C)n2)cc1	-5	4	-12	-8	nt
COc1cc(C(=O)Nc2ccc3c(c2)CCN3C(C)=O)cc(OC)c1OC	nt	-14	68*	11	38
CC(C)(C)c1ccc(-c2noc(-c3ccno3)n2)cc1	-44	-213	-137	15	nt
CC1Cn2c(COc3ccccc3)nnc2S1 (configuration not stated)	-3	6	6	-6	nt
Cc1ccccc1C(=O)NCC(=O)NNC(=S)NC(=O)c1ccccc1	5	-27	4	1	nt
C=CCn1c(SCC(=O)Nc2nncs2)nnc1-c1ccco1	-2	1	0	1	nt
COc1ccc(OCC(=O)Nc2ccccc2N2CCCCC2)cc1	4	4	64*	9	47
Cc1cc(N)n2ncc(-c3ccc(F)cc3)c2n1	-90	-74	-77	0	nt
Cc1ccc(-c2nc3ccc(Cl)cc3n2OC(C)C(=O)O)cc1 (configuration not stated)	-7	-244	-173	3	-102
COc1ccc(CS(=O)(=O)/C(Cl)=C(/Cl)C(=O)Nc2ccc(OC)nc2)cc1	18	-156	81*	52	85*
Cc1nc(NC(=O)c2ccco2)sc1-c1csc(Nc2ccc(Cl)cc2)n1	4	2	16	7	nt
O=C(O)c1ccc2c3n(nc2c1)-c1ccc(Cl)cc1CO3	-38	-22	59*	-4	10
COc1ccc2cc(-c3cccnc3)ncc2c1	-54	-99	-129	-5	nt
Cc1ccccc1OCC(O)Cn1c(NCc2ccco2)nc2c1c(=O)n(C)c(=O)n2C (configuration not stated)	28	-41	-2	1	nt
CN(C)S(=O)(=O)c1ccc(C(=O)Oc2coc(CSc3ncccn3)cc2=O)cc1	0	-17	-3	1	nt
Cc1nnc(NC(=O)CCN2C(=O)/C(=C\c3ccccc3)SC2=S)s1	12	14	2	1	nt
Nc1nn2cc(-c3ccccc3)nc2c2ccccc12	-91	-182	-190	6	-84
NNc1nc(-c2ccccc2Cl)c2cc(Br)ccc2n1	-99	-1	-10	5	nt
CCOC(=O)c1cc(CC)sc1NC(=O)c1cccc(N2C(=O)CCC2=O)c1	1	-68	57*	-5	8
CCCCCCCCn1cnc2c(N)c(C)c(C)cc21	44	21	75*	-15	7
COc1ccc(NC(C)=O)c(C)c1	-4	5	2	-6	nt
COC(=O)C1=C(C)N=c2s/c(=C/c3cccs3)c(=O)n2C1c1ccc(F)cc1 (configuration not stated)	11	1	3	0	nt
